# Results from the supplement of paper PMC11634586.
# Structures can show the parent of a compound that is named as a salt.
# Tested on: NCI-H1688
# Experiment: inhibition of cell viability relative to untreated control (fraction); higher = stronger growth inhibition, active = 0.5 or more
# Settings: 30 µM; 24 h
# How it was run: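 Inhibition of cell viability appears as a fraction, based on viability relative to untreated cells. The assay used NCI-H1688 small cell lung cancer cells seeded in 96-well plates at 3 × 10^3 cells/well, treated one day later with a natural compound library (TargetMol) at 30 µM for 24 h at 37°C and 5% CO2. Absorbance at 450 nm with Cell Counting Kit-8 was recorded in triplicate.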
row,Structure (SMILES),inhibition of cell viability
1,O=C[C@H](NS(=O)(=O)O)[C@@H](O)[C@H](O)[C@H](O)CO [N-Sulfo-glucosamine sodium salt],0.162 (inactive)
2,C[C@H]1O[C@@H](O[C@H]2[C@@H](O)C[C@H](O[C@H]3[C@@H](O)C[C@H](O[C@H]4CC[C@@]5(C)[C@H](CC[C@@H]6[C@@H]5C[C@@H](O)[C@]5(C)[C@@H](C7=CC(=O)OC7)CC[C@]65O)C4)O[C@@H]3C)O[C@@H]2C)C[C@H](O)[C@@H]1O [Digoxin],0.995 (active)
3,C/C=C\c1ccc(OC)cc1 [cis-Anethol],-0.182 (inactive)
4,COc1cc2c(cc1OC)-c1cc3ccc(OC)c(OC)c3c[n+]1CC2 [Palmatine chloride],0.0401 (inactive)
5,CC(C)=CCC[C@](C)(O)[C@H]1CC[C@]2(C)[C@@H]1[C@H](O)C[C@@H]1[C@@]3(C)CC[C@H](O)C(C)(C)[C@@H]3[C@@H](O)C[C@]12C [Protopanaxatriol],-0.051 (inactive)
6,COc1cc(C2Oc3cc([C@H]4Oc5cc(O)cc(O)c5C(=O)[C@@H]4O)ccc3OC2CO)ccc1O (some centres undefined) [Silymarin],0.221 (inactive)
7,CC(=O)Oc1cc(C)c(OC(C)=O)c2ccccc12 [Menadiol Diacetate],0.384 (inactive)
8,CC[C@H](C)C(=O)O[C@H]1CCC=C2C=C[C@H](C)[C@H](CC[C@@H]3C[C@@H](O)CC(=O)O3)[C@H]21 [Mevastatin],0.86 (active)
9,CC1(C)[C@@H](O[C@H]2O[C@H](C(=O)O)[C@@H](O)[C@H](O)[C@H]2O[C@@H]2O[C@H](C(=O)O)[C@@H](O)[C@H](O)[C@H]2O)CC[C@]2(C)[C@H]3C(=O)C=C4[C@@H]5C[C@@](C)(C(=O)O)CC[C@]5(C)CC[C@@]4(C)[C@]3(C)CC[C@@H]12 [Monoammonium glycyrrhizinate],0.346 (inactive)
